# Source: ChEMBL document CHEMBL5606458, “ASAP - ZIKV NS2B-NS3 protease fluorescence single point” (2024)
# The campaign covered roughly 2,700 compounds. About 160 (5.9%) showed an effect of 50% or more. The sample holds strong results, similar compounds and a random draw of the others, so the mix is not that of the screen.
# Target: Nonstructural protein 3 (Zika virus) (UniProt A0A024AXB9)
# Sequence (A0A024AXB9 as listed by the source): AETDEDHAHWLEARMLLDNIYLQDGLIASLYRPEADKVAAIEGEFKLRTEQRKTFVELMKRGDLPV
smiles,measurement,setting,value
N=C(N)NCCC[C@H](NC(=O)c1nccs1)C(=O)N[C@@H](CCCCN)C(=O)N[C@@H](C(N)=O)c1ccc(OCc2ccc(C(F)(F)F)cc2)cc1,inhibition,"PRVABC59, Concentration 15.0 uM, Number of replicates 1.0",91.8%
same,inhibition,"PRVABC59, Concentration 49.5 uM, Number of replicates 2.0, Standard deviation 0.021859715861266255 %",94.6%
same,inhibition,"PRVABC59, Concentration 49.5 uM, Number of replicates 2.0, Standard deviation 0.024233426369399808 %",96.9%
same,inhibition,"PRVABC59, Concentration 49.5 uM, Number of replicates 2.0, Standard deviation 0.10948739718766008 %",93.8%
same,inhibition,"PRVABC59, Concentration 49.5 uM, Number of replicates 2.0, Standard deviation 0.1218738502028297 %",97.5%
same,inhibition,"PRVABC59, Concentration 49.5 uM, Number of replicates 2.0, Standard deviation 0.12395624169405596 %",92.6%
same,inhibition,"PRVABC59, Concentration 49.5 uM, Number of replicates 2.0, Standard deviation 0.12648640130386196 %",91.3%
same,inhibition,"PRVABC59, Concentration 49.5 uM, Number of replicates 2.0, Standard deviation 0.127991549557883 %",97.2%
same,inhibition,"PRVABC59, Concentration 49.5 uM, Number of replicates 2.0, Standard deviation 0.13878114277667186 %",95.3%
same,inhibition,"PRVABC59, Concentration 49.5 uM, Number of replicates 2.0, Standard deviation 0.18792773988825517 %",89.4%
same,inhibition,"PRVABC59, Concentration 49.5 uM, Number of replicates 2.0, Standard deviation 0.2282484497468692 %",91.2%
same,inhibition,"PRVABC59, Concentration 49.5 uM, Number of replicates 2.0, Standard deviation 0.23805618998274827 %",97%
same,inhibition,"PRVABC59, Concentration 49.5 uM, Number of replicates 2.0, Standard deviation 0.25515230043791925 %",95.5%
same,inhibition,"PRVABC59, Concentration 49.5 uM, Number of replicates 2.0, Standard deviation 0.3144519047683829 %",85.9%
same,inhibition,"PRVABC59, Concentration 49.5 uM, Number of replicates 2.0, Standard deviation 0.8044343068166325 %",87.1%
same,inhibition,"PRVABC59, Concentration 49.5 uM, Number of replicates 2.0, Standard deviation 1.112040214687694 %",90.3%
same,inhibition,"PRVABC59, Concentration 49.5 uM, Number of replicates 2.0, Standard deviation 1.1256998397026805 %",90.4%
same,inhibition,"PRVABC59, Concentration 49.5 uM, Number of replicates 2.0, Standard deviation 1.7230548786677078 %",84.5%
same,inhibition,"PRVABC59, Concentration 49.5 uM, Number of replicates 2.0, Standard deviation 1.876040520916915 %",90.3%
same,inhibition,"PRVABC59, Concentration 49.8 uM, Number of replicates 2.0, Standard deviation 1.8581405857669444 %",97.9%
same,inhibition,"PRVABC59, Concentration 49.95 uM, Number of replicates 2.0, Standard deviation 2.309253478244507 %",87.4%
same,inhibition,"PRVABC59, Concentration 50.0 uM, Number of replicates 2.0, Standard deviation 0.36743959706585505 %",88.7%
same,inhibition,"PRVABC59, Concentration 99.01 uM, Number of replicates 2.0, Standard deviation 0.0 %",93.4%
same,inhibition,"PRVABC59, Concentration 99.01 uM, Number of replicates 2.0, Standard deviation 0.012046580828777775 %",94.9%
same,inhibition,"PRVABC59, Concentration 99.01 uM, Number of replicates 2.0, Standard deviation 0.02911571730090177 %",93.7%
same,inhibition,"PRVABC59, Concentration 99.01 uM, Number of replicates 2.0, Standard deviation 0.06378807510947981 %",97.6%
same,inhibition,"PRVABC59, Concentration 99.01 uM, Number of replicates 2.0, Standard deviation 0.067278508515758 %",98.8%
same,inhibition,"PRVABC59, Concentration 99.01 uM, Number of replicates 2.0, Standard deviation 0.0706826251762859 %",98.7%
same,inhibition,"PRVABC59, Concentration 99.01 uM, Number of replicates 2.0, Standard deviation 0.071545792633789 %",97.3%
same,inhibition,"PRVABC59, Concentration 99.01 uM, Number of replicates 2.0, Standard deviation 0.07721572387026257 %",95.8%
same,inhibition,"PRVABC59, Concentration 99.01 uM, Number of replicates 2.0, Standard deviation 0.10372575440882682 %",99%
same,inhibition,"PRVABC59, Concentration 99.01 uM, Number of replicates 2.0, Standard deviation 0.10948739718766008 %",97%
same,inhibition,"PRVABC59, Concentration 99.01 uM, Number of replicates 2.0, Standard deviation 0.11599352189858977 %",97.7%
same,inhibition,"PRVABC59, Concentration 99.01 uM, Number of replicates 2.0, Standard deviation 0.1471970254873272 %",98.8%
same,inhibition,"PRVABC59, Concentration 99.01 uM, Number of replicates 2.0, Standard deviation 0.27009049224933246 %",94.8%
same,inhibition,"PRVABC59, Concentration 99.01 uM, Number of replicates 2.0, Standard deviation 0.8601032130289737 %",94.3%
same,inhibition,"PRVABC59, Concentration 99.01 uM, Number of replicates 2.0, Standard deviation 0.9406367368140138 %",94.2%
same,inhibition,"PRVABC59, Concentration 99.01 uM, Number of replicates 2.0, Standard deviation 1.3348561042489029 %",88.7%
same,inhibition,"PRVABC59, Concentration 99.01 uM, Number of replicates 2.0, Standard deviation 1.4059433391708933 %",94.2%
same,inhibition,"PRVABC59, Concentration 99.01 uM, Number of replicates 2.0, Standard deviation 1.7588979073405244 %",89.5%
same,inhibition,"PRVABC59, Concentration 99.5 uM, Number of replicates 2.0, Standard deviation 0.12741970111728718 %",93.3%
same,inhibition,"PRVABC59, Concentration 99.5 uM, Number of replicates 2.0, Standard deviation 0.16892187143335857 %",101%
same,inhibition,"PRVABC59, Concentration 99.9 uM, Number of replicates 2.0, Standard deviation 1.5690280406728871 %",94.6%
same,inhibition,"PRVABC59, Concentration 100.0 uM, Number of replicates 2.0, Standard deviation 4.458993610342439 %",98%
same,inhibition,"PRVABC59, Concentration 198.0 uM, Number of replicates 2.0, Standard deviation 0.0026488451352126683 %",96.7%
same,inhibition,"PRVABC59, Concentration 198.0 uM, Number of replicates 2.0, Standard deviation 0.013907785659018856 %",98.8%
same,inhibition,"PRVABC59, Concentration 198.0 uM, Number of replicates 2.0, Standard deviation 0.021082865149513456 %",97.6%
same,inhibition,"PRVABC59, Concentration 198.0 uM, Number of replicates 2.0, Standard deviation 0.03251443916482027 %",97.8%
same,inhibition,"PRVABC59, Concentration 198.0 uM, Number of replicates 2.0, Standard deviation 0.03514709991020475 %",97.2%
same,inhibition,"PRVABC59, Concentration 198.0 uM, Number of replicates 2.0, Standard deviation 0.0599254007371534 %",99.1%
same,inhibition,"PRVABC59, Concentration 198.0 uM, Number of replicates 2.0, Standard deviation 0.06866497124437239 %",99.6%
same,inhibition,"PRVABC59, Concentration 198.0 uM, Number of replicates 2.0, Standard deviation 0.07418384817578288 %",97.3%
same,inhibition,"PRVABC59, Concentration 198.0 uM, Number of replicates 2.0, Standard deviation 0.0745722735316593 %",98.9%
same,inhibition,"PRVABC59, Concentration 198.0 uM, Number of replicates 2.0, Standard deviation 0.07483122376891023 %",96.4%
same,inhibition,"PRVABC59, Concentration 198.0 uM, Number of replicates 2.0, Standard deviation 0.07712401232790286 %",99.5%
same,inhibition,"PRVABC59, Concentration 198.0 uM, Number of replicates 2.0, Standard deviation 0.08816716098733327 %",99.7%
same,inhibition,"PRVABC59, Concentration 198.0 uM, Number of replicates 2.0, Standard deviation 0.09263944737652126 %",98.7%
same,inhibition,"PRVABC59, Concentration 198.0 uM, Number of replicates 2.0, Standard deviation 0.09449525741015294 %",99.7%
same,inhibition,"PRVABC59, Concentration 198.0 uM, Number of replicates 2.0, Standard deviation 0.3759148225392137 %",97%
same,inhibition,"PRVABC59, Concentration 198.0 uM, Number of replicates 2.0, Standard deviation 0.4983928899622956 %",97.6%
same,inhibition,"PRVABC59, Concentration 198.0 uM, Number of replicates 2.0, Standard deviation 0.5225777631622108 %",97.2%
same,inhibition,"PRVABC59, Concentration 198.0 uM, Number of replicates 2.0, Standard deviation 0.6944775623239552 %",94.7%
same,inhibition,"PRVABC59, Concentration 198.0 uM, Number of replicates 2.0, Standard deviation 1.5146538856468006 %",93.1%
same,inhibition,"PRVABC59, Concentration 200.0 uM, Number of replicates 1.0",97.4%
